Shown is part of a subset that was picked to be rich in hits.
MRP resist rev: reversal of MRP1-mediated doxorubicin resistance, primary screen, H69AR cells, doxorubicin co-treatment; H69AR cells + 2 uM doxorubicin, CellTiter-Glo, 72 h; differential viability (reversal), % at 10 µM; 85,000 tested, 0.04% active;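 active = viability drop by adding the cancer drug above about 55%, with treated viability meeting a 40% cutoff, limit read from the data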;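 also: viability without doxorubicin minus viability with 2 µM doxorubicin for each compound; larger differential means the compound sensitizes cells more to doxorubicin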
MRP-1 activ: H69AR viability gain despite doxorubicin, primary screen, MRP-1 activator project, H69AR cells, CellTiter-Glo; viability rescue; viability increase, % at 10 µM; 140,000 tested, 0.61% active; AID 799, 2007;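 active = viability gain under doxorubicin at or above a set limit, the compound median plus 3 SD, cut at about 4.7% in these data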;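 also: MRP-1 overexpressing cells given doxorubicin 25 µM after compound pretreatment; 18-22 h compound pretreatment then 72 h with doxorubicin before readout; 0% = doxorubicin-only wells and 100% = vehicle-treated cells without doxorubicin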
* = called active by the depositor; nt = not tested or not shown.

SMILES	MRP resist rev	MRP-1 activ
CC1(C)O[C@@H]2C[C@H]3[C@@H]4C[C@H](F)C5=CC(=O)CC[C@]5(C)[C@H]4[C@@H](O)C[C@]3(C)[C@]2(C(=O)CO)O1	-4	5.2*
N#Cc1nc(COc2ccc(Br)cc2)oc1NCCN1CCOCC1	nt	7.7*
CC1=NN(C(N)=S)C(=O)C1N=Nc1ccccc1C (stereo not drawn)	91*	-2
O=C(NCCc1ccc2c(c1)OCCO2)c1cccc(F)c1	nt	0
COc1ccccc1C(N)=S	nt	-1
Nc1nc(-c2ccccc2)nc2sc3c(c12)CCCC3	nt	-3
CN(C(=O)Cc1noc2ccccc12)c1ccccc1	nt	0
Cc1c(C(=O)N2c3ccccc3Sc3ccccc32)cccc1[N+](=O)[O-]	nt	-3
CCCCNC(=S)Nc1cc([N+](=O)[O-])ccc1C	nt	-4
CCN(CC)S(=O)(=O)c1cccc(NC(=O)C(=O)c2c(-c3ccccc3)cc3ccccn23)c1	nt	4
N/C(=N\N=C\c1ccc2c(c1)OCO2)c1nonc1N	nt	5.6*
CCOc1ccc(Cl)cc1CSc1ncn[nH]1	nt	4
Cn1c(N)c(C(=O)COC(=O)c2cc(C3CC3)nc3ccccc23)c(=O)n(Cc2ccccc2)c1=O	nt	5.3*
CC(O)(CS(=O)(=O)Cc1ccccc1)C(=O)Nc1ccc(C(F)(F)F)cc1 (stereo not drawn)	nt	7.9*
Cc1cccc2nc(CSC(=N)N)c(Br)n12	nt	2
O=C(Cc1ccc(Br)cc1)N1CCN(c2ccccc2)CC1	-13	-2
COC(=O)C1C(=O)c2c([nH]c(C(=O)OC3CCCCC3)c2C)CC1C (stereo not drawn)	2	5.2*
COc1ccc(/C=N/Nc2nnc(-c3ccccc3)c(=O)[nH]2)cc1	nt	-4
COc1ccc(NS(=O)(=O)c2cc(NC(=O)CNC(=O)c3cccc(OC)c3)ccc2C)cc1	nt	0
O=C(COC(=O)c1cccnc1Nc1cccc(C(F)(F)F)c1)NC1CCS(=O)(=O)C1 (stereo not drawn)	nt	0
C1=C(CCNCC2CCCCC2)CCCC1	nt	-3
CCn1nc(C)c(NC(=O)/C=C/c2ccc(OC)c(COc3ccc(Cl)cc3Br)c2)c1C	12	7.2*
Cc1nc(=O)c(-c2ccccc2)c(C)n1Cc1ccccc1	8	-3
O=C(NCc1ccc(F)cc1)c1noc2c1CCCCC2	3	-1
CC(C)CCC1CC(CSC(=N)N)OC1=O (stereo not drawn)	-6	5.1*
SMILES	MRP resist rev	MRP-1 activ
COc1ccc(OC)c(C2C(C(=O)Nc3nc4ccccc4s3)=C(C)NC3=C2C(=O)CCC3)c1 (stereo not drawn)	nt	0
CCOC(=O)c1ccc(N=C2NC(=O)CS2)cc1	8	0
CC(C)c1ccc(C(=O)CSc2ncn[nH]2)cc1	22	6.6*
CC(CCc1ccccc1)NC(=O)CN1CCN(Cc2ccc(Cl)cc2)C1=O (stereo not drawn)	-9	7.3*
CC(NC(=O)c1ccco1)C(c1cccs1)N1CCOCC1 (stereo not drawn)	nt	0
C=CCn1c(N)c(C(=O)NCc2cccnc2)sc1=S	11	-1
CCNC(=S)NNC(=O)c1cc(C2CC2)nc2ccccc12	nt	-3
Fc1ccc(-c2nnc(-n3nnc4ccccc43)c3ccccc23)cc1	4	nt
O=C(N/N=C/c1ccc(O)cc1O)/C(=C/c1ccccc1)CCO	nt	2
COc1cc(/C=N/N=C(/N)c2nonc2N)cc(Br)c1OCc1ccccc1C	8	0
CN(C)c1cccc(C(=O)N/N=C/c2ccsc2)c1	nt	0
CC1(C)Cc2c(sc3nnn(Cc4ccc(Cl)cc4)c(=O)c23)CO1	nt	7.4*
CCCOc1ccc(NC(=O)CC2C(=O)N(Cc3ccccc3)C(=S)N2Cc2cccs2)cc1 (stereo not drawn)	nt	-5
COc1ccc(Cc2nnc(NC(=O)c3c(-c4ccccc4)noc3C)s2)cc1OC	26	9.5*
Cc1ccccc1N=Cc1c(O)n(-c2nccs2)c(=O)c2ccccc12	nt	4
O=C(Nc1ncn[nH]1)c1ccc(Cl)c(S(=O)(=O)Nc2ccc(Cl)cc2)c1	nt	4.8*
CCOC(=O)Cc1csc(NC(=O)c2c(-c3ccccc3)noc2C)n1	7	4.9*
Cc1ccc2c(C)nc(/N=C(\N)NC(=O)N3c4ccccc4Sc4ccccc43)nc2c1	nt	11*
Cc1cccc(NC(=S)NCc2ccc3c(c2)OCO3)c1	nt	-4
Cc1cc(C)cc(-c2nc(-c3ccncc3)no2)c1	14	-1
CN1/C(=C\C(=O)COC(=O)Cn2nnc(-c3ccccc3)n2)C(C)(C)c2ccccc21	14	-2
Oc1c(C(c2cccs2)N2CCN(c3ccccc3)CC2)sc2ncnn12 (stereo not drawn)	-2	14*
O=C(COC(=O)COc1ccc(Cl)cc1)NCc1cccs1	nt	0
O=C(Nc1nc(-c2cccc(Br)c2)cs1)Oc1ccccc1	nt	0
Cc1cccc(-c2cc3nc(C)cc(NCCCN(C)C)n3n2)c1	9	-4
SMILES	MRP resist rev	MRP-1 activ
CCOC(=O)c1ccc(N2CN=C3SCC(=O)N3C2)cc1	-1	5.8*
CCOC(=O)N1CCC(=NNC(=O)COc2cccc(C)c2)CC1	nt	3
O=C(CCCCl)NC1=NN(c2ccccc2)C(=O)C1	nt	7.3*
O=C(NCCc1ccc2c(c1)OCCO2)c1cc(F)cc(F)c1	nt	4.7*
CCOc1ccc(C(=O)Nc2ccccc2N2CCCC2)cc1	-20	-2
COc1cc(NC(=O)C2=C(N3CCOCC3)/C(=C\c3ccc(Cl)cc3Cl)CC2)cc(OC)c1OC	nt	-2
Cc1cccc(-n2c(N)cc(=O)nc2SCC(=O)Nc2nnc(C)s2)c1	1	5.7*
O=C(NCc1ccc(F)cc1)c1noc2c1CCCC2	3	4.9*
O=C(CNC(=O)c1ccc2c(c1)OCCO2)N/N=C/c1ccc(O)cc1O	nt	2
N#C[C@H]1[C@H](c2ccccc2)[C@](C#N)(C(=O)c2ccccc2)[C@@H]2C=Cc3ccccc3N21	nt	-5
CCCNc1nc(NCC)nc(OC)n1	-25	-1
COc1ccc(NS(=O)(=O)c2ccc3nc(COc4ccc5ccccc5c4)[nH]c3c2)cc1	nt	-1
COc1ccc(C(=O)NCc2ccccc2)cc1Br	nt	2
Cc1ccc(-c2nc3sc4c(c3c(=O)n2N)CC(C)(C)OC4)cc1	4	3
O=C1CC(N2CCCN(C3CC(=O)N(c4ccc(F)cc4)C3=O)CC2)C(=O)N1c1ccc(F)cc1 (stereo not drawn)	9	8.3*
O=C(O)c1ccc(N/N=C/c2cccc(F)c2)cc1	nt	1
Cc1nc(=O)c(-c2ccccc2)c(C)n1CCCO	nt	-1
Cc1cc(C(=O)CSc2ccc3c(c2)OCCO3)c(C)n1C1CC1	nt	-1

Screens: PubChem, SRMLSC
